For some of these results: Potency and affinity values are given separately.
Legend:
Set-up in all cases: scale not given: direction of the effect not stated beside the values
[1] = target: Protein translocase subunit SecA (Escherichia coli (strain K12)) (UniProt P10408); experiment: Assay to Identify E. coli SecA ATPase Inhibitors; type: functional; details: 30 µM
[2] = target: T1, Ubiquitin-activating enzyme e1, putative (Leishmania donovani (strain BPK282A1)) (UniProt E9BSI1); experiment: Leishmania donovani Ubiquitin Activating Enzyme (LdE1); type: functional; details: 30 µM
T1 sequence (whole entry): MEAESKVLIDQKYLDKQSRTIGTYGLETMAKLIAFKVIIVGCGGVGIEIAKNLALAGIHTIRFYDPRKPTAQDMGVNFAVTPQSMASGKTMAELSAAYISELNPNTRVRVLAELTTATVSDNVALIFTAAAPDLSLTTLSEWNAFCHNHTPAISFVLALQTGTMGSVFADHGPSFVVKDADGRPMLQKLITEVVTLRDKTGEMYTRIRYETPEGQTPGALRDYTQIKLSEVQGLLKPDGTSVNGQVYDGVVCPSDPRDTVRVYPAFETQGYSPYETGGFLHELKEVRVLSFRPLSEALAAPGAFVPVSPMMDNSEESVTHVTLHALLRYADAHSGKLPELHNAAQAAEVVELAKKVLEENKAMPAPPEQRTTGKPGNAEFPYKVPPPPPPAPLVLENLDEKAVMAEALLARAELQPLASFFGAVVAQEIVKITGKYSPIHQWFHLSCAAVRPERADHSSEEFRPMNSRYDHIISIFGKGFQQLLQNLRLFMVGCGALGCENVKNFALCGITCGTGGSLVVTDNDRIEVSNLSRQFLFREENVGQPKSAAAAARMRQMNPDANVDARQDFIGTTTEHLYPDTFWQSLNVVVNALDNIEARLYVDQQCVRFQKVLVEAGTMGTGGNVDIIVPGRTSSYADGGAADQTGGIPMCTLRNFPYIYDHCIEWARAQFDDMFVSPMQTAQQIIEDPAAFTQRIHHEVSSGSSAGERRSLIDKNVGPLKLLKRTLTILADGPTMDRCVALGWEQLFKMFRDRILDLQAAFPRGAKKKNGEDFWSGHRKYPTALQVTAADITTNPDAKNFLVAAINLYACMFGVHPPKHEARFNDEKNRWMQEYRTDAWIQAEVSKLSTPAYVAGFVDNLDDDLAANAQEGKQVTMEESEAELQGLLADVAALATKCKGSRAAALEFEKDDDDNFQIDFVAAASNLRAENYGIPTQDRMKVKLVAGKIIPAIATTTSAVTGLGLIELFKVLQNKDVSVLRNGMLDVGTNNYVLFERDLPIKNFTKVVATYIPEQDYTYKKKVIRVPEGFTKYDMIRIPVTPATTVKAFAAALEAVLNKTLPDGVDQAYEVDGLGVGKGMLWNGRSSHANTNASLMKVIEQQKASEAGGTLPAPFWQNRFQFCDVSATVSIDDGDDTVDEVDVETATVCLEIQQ

[3] = target: AMP-activated protein kinase, AMPK (Homo sapiens) (UniProt P54646+O43741+P54619+Q9UGJ0+Q9Y478+Q13131+Q9UGI9); experiment: AMP-dependent Kinase enzyme assay. An in vitro enzyme assay that detects ADP turnover that is directly proportional to AMPK activity. This uses naive AMPK that is activated during the assay with MK-8722; type: functional; details: 30 µM
[4] = target: Sialic acid-binding Ig-like lectin 9 (Homo sapiens) (UniProt Q9Y336); experiment: Hs-Siglec9 ALPHAscreen SOP 20170721; details: 10 µM
[5] = test system: Trypanosoma cruzi; experiment: Trypanosoma cruzi phosphomannomutase and mannose-1-phosphate guanylyltransferase assay; type: functional; details: 10 µM
[6] = target: T2, Arginase-2, mitochondrial (Homo sapiens) (UniProt P78540); experiment: in vitro enzyme assay to detect the production of urea directly proportional to the activity of Arginase II; type: functional; details: 33.3 µM; further: in the data most compounds retested in dose-response had high values
T2 sequence (whole entry): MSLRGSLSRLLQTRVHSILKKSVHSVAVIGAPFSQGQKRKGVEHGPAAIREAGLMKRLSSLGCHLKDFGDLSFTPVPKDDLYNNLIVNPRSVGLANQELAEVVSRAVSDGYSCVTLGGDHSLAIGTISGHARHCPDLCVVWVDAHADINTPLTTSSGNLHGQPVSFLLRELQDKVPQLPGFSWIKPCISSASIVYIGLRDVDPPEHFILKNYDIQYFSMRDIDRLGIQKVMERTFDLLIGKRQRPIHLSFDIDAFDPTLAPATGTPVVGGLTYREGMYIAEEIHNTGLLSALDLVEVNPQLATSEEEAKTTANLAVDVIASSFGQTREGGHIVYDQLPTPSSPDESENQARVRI

[7] = target: T3, Proteasome subunit beta (Trypanosoma cruzi) (UniProt O96673); experiment: Trypanosoma cruzi proteasome chymotrypsin-like activity (TcProtChymo) assay.; further: in the data most compounds retested in dose-response had high values; type: functional; details: 9.37 µM
T3 sequence (whole entry): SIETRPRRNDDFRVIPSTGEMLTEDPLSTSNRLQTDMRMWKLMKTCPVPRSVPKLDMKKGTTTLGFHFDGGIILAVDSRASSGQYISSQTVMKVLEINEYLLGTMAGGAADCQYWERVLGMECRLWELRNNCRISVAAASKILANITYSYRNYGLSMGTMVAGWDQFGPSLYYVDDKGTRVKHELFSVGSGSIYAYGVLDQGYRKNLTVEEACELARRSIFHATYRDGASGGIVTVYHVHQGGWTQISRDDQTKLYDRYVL

[8] = species: Homo sapiens; experiment: To identify inhibition of the IFN signalling (Jak-Stat) pathway via expression of an eGFP reporter gene under the control of an IFN-stimulated response element (ISRE) containing MxA promoter.; type: functional; details: 30 µM
[9] = target: T4, Tyrosyl-tRNA synthetase, putative (Trypanosoma cruzi (strain CL Brener)) (UniProt Q4DSP6); experiment: Trypanosoma cruzi tyrosyl tRNA synthetase (TcYRS) _High Tyrosine SOP; type: functional; details: 30 µM; further: in the data most compounds retested in dose-response had high values
T4 sequence (whole entry): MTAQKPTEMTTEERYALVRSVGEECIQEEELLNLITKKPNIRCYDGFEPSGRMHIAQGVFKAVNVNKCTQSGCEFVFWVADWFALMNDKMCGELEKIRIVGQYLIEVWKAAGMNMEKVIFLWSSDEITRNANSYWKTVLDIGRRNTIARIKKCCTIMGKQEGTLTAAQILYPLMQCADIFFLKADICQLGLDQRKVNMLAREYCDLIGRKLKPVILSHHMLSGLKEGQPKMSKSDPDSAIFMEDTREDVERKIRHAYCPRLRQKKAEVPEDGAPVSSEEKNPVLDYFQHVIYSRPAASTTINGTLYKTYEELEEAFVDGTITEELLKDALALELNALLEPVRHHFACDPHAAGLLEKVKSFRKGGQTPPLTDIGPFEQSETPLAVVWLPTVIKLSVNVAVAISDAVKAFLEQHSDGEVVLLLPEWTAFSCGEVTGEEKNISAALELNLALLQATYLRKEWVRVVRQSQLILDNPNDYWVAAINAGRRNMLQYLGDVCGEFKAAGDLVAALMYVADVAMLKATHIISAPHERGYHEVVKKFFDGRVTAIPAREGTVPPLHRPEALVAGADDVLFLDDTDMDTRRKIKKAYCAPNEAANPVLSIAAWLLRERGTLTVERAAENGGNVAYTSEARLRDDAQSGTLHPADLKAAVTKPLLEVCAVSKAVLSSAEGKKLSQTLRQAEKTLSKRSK

[10] = target: T4, Tyrosyl-tRNA synthetase, putative (Trypanosoma cruzi (strain CL Brener)); experiment: Trypanosoma cruzi tyrosyl tRNA synthetase (TcYRS) SOP; type: functional; details: 30 µM
[11] = target: Chromo domain-containing protein 1 (Saccharomyces cerevisiae (strain ATCC 204508 / S288c) (Baker's yeast)) (UniProt P32657); experiment: ScCHD-1 Enzyme Inhibition Assay; type: functional; details: 30 µM; further: in the data most compounds retested in dose-response had high values
Sequence of Chromo domain-containing protein 1 (Saccharomyces cerevisiae (strain ATCC 204508 / S288c) (Baker's yeast)) (P32657 whole entry, the tested form may be a part): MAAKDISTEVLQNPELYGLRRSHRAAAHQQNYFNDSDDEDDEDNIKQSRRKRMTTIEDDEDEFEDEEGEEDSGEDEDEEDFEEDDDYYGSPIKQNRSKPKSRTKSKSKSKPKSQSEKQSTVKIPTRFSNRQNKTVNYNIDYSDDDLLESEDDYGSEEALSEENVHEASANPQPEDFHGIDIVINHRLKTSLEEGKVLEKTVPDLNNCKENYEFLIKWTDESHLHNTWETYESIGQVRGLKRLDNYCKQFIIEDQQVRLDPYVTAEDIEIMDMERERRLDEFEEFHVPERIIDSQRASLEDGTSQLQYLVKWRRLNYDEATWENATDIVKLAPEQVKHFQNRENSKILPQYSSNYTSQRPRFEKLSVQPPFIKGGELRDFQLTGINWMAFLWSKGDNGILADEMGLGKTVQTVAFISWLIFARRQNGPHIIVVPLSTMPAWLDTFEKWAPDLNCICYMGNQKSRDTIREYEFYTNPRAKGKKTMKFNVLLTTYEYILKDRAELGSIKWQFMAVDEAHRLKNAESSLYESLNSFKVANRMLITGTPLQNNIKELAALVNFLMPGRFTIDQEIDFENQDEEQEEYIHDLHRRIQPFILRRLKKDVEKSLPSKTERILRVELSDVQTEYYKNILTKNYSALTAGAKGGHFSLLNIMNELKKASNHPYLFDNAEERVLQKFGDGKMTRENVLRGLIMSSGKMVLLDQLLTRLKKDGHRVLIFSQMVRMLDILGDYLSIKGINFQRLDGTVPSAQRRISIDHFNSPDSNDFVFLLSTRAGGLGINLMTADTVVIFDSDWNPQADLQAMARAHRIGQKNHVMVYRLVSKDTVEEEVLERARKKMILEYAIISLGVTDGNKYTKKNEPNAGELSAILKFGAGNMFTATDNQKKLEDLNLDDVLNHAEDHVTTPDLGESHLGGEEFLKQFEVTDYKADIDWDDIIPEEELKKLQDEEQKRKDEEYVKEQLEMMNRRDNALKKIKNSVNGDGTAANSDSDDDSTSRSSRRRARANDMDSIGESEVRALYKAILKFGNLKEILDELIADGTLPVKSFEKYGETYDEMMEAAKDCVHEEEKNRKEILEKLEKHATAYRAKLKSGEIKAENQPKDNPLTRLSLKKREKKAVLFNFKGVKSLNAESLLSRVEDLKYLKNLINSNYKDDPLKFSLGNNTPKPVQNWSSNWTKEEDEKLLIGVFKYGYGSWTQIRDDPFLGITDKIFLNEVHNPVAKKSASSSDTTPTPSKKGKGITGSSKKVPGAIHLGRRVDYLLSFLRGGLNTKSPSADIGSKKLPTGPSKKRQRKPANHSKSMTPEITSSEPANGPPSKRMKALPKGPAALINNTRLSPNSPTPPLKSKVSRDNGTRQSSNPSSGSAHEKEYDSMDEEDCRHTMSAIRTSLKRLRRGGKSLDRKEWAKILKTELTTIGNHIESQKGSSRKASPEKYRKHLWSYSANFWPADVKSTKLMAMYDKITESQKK

Sequence of Protein translocase subunit SecA (Escherichia coli (strain K12)) (P10408 whole entry): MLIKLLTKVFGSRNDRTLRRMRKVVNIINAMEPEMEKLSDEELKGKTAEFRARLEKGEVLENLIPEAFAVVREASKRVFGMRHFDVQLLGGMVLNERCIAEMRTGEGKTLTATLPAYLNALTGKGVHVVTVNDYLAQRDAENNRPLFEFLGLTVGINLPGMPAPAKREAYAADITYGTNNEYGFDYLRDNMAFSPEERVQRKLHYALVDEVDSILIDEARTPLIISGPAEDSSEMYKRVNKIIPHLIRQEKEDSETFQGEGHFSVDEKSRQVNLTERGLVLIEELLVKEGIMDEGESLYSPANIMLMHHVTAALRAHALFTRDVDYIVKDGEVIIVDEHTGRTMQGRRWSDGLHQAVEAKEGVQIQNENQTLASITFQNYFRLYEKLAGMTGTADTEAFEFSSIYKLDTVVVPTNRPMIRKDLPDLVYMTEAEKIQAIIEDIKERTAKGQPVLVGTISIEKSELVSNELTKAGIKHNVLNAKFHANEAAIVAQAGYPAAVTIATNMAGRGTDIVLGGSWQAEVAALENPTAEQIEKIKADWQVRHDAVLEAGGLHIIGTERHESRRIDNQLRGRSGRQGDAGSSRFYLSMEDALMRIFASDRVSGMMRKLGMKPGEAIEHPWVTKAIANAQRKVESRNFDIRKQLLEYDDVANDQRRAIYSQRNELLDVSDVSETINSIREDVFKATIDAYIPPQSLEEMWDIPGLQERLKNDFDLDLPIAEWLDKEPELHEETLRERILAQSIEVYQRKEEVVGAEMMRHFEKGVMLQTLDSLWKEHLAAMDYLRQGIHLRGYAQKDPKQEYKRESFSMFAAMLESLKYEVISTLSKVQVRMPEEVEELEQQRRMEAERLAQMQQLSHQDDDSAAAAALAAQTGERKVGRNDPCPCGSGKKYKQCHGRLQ
Sequence of Sialic acid-binding Ig-like lectin 9 (Homo sapiens) (Q9Y336 whole entry): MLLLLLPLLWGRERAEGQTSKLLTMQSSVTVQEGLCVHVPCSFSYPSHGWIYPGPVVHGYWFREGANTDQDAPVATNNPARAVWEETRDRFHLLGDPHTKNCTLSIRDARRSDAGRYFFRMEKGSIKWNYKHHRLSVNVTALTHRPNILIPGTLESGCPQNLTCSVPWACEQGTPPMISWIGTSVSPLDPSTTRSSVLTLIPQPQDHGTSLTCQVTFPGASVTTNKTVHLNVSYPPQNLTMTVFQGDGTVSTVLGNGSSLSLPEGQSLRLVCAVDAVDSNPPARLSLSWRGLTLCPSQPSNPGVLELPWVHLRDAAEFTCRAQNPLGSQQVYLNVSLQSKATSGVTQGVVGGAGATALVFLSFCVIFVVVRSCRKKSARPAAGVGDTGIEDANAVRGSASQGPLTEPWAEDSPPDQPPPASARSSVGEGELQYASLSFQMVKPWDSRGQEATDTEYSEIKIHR

| SMILES | Percent Effect [1] [%] | Percent Effect [2] [%] | Percent Effect [3] [%] | Percent Effect [4] [%] | Percent Effect [5] [%] | Percent Effect [6] [%] | Percent Effect [7] [%] | Percent Effect [8] [%] | Percent Effect [9] [%] | Percent Effect [10] [%] | Percent Effect [11] [%] |
| --- | --- | --- | --- | --- | --- | --- | --- | --- | --- | --- | --- |
| COCC1Cn2nnc(-c3cnn(C)c3)c2CN1Cc1ccc(C)s1 (stereo not given) | -0.562 | 10.8 | 12 | -1.82 | 1.37 | 18.3 | -0.0845 | 48.1 | 6.93 | 6.1 | -4.26 |
| CC(=O)NC(C)(C)C(=O)Nc1ncc(Cc2ccc(C)c(F)c2)s1 | -2.79 | 13.9 | 1.18 | 3.12 | 8.51 | -2.37 | 13.2 | 28.2 | 5.21 | 17.7 | -33.1 |
| CC(=O)N(Cc1ncc(C)o1)C1CCN(Cc2ccncc2Cl)C1 (stereo not given) | -2.28 | 15.6 | -3.8 | -0.636 | 3.62 | 1.05 | 11.2 | -2.79 | 11.4 | 30.6 | -18.4 |
| CC(NC(=O)NCCCn1cccn1)c1cccnc1 (stereo not given) | -4.3 | -2.67 | -0.757 | -5.85 | -4.77 | -3.12 | 7.85 | 1.99 | -1.64 | -6.17 | 6.57 |
| CCn1ccnc1CN1CCC(CNC(=O)c2ccc(C)nc2)C1 (stereo not given) | -0.749 | 10.4 | 4.72 | 15.7 | 6.39 | -1.38 | 12 | 15.6 | 8.6 | 16.1 | -3.08 |
| CC(Sc1nnnn1C1CCOCC1)C(=O)NC1CCCCC1 (stereo not given) | -6.54 | 2.67 | -2.78 | 37.4 | 3.21 | 3.65 | 13.8 | 24.9 | 7.1 | 16.1 | -4.98 |
| CC(CNc1cncc(-n2cccn2)n1)N(C)c1ccccc1 (stereo not given) | -0.428 | 0 | 9.04 | 7.11 | 0.374 | 0.712 | 1.52 | 51.6 | 0.971 | 0 | -6.86 |
| NC(=O)C1CCN(CCc2ccc(NC(=O)C3CCC3)cc2)CC1 | -4.73 | 8.11 | -5.62 | 9.13 | 2.14 | -0.554 | 2.87 | 6.62 | 6.93 | 23.2 | -5.51 |
| Cc1cc(F)ccc1OC1(C(=O)O)CCN(Cc2cccnc2N)CC1 | -6.33 | 5.33 | -1.53 | 2.08 | -3.02 | -0.521 | 5.93 | 0.568 | 6.01 | 11.1 | 1.09 |
| Cc1nc2ccnn2c(C)c1CCC(=O)N1CCC(C(N)=O)CC1 | -6.89 | 2.63 | 0.295 | -2.71 | -5.32 | 2.88 | 5.5 | 4.03 | 5.42 | 1.24 | 1.87 |
| CCc1nc(CN(C)C2CCN(CCn3cc(C#N)cn3)C2)no1 (stereo not given) | 1.6 | 13.5 | -2.36 | -1.05 | -7.64 | -13.6 | 17.5 | 23.4 | 4.43 | 6.17 | -5.98 |
| COc1nn(C)c2c1CCCN(C(=O)c1cc[nH]n1)C2 | -5.44 | -5.41 | 5.53 | 2.19 | -4.4 | -0.319 | 22.3 | -1.16 | -11.9 | -12.8 | 6.55 |
| CC(NC(=O)NCc1cccc(N2CCCC2=O)c1)c1ccccc1 (stereo not given) | -2.62 | 7.79 | 4.82 | 12.6 | 3.23 | -10.7 | 7.36 | -2.7 | 1.91 | 11.8 | -21.1 |
| Cc1ncsc1C(=O)NCCn1nc(C2CCNC2)c2cccnc21 (stereo not given) | -1.57 | -2.67 | 5.57 | 1.22 | 2.17 | 0.699 | 3.26 | -2.08 | 0 | 6.41 | 1.51 |
| CCCc1nc(C(C)(C)NC(=O)C2CC(=O)N(CC3CC3)C2)no1 (stereo not given) | -3.09 | 10.8 | -4.68 | -4.84 | -6.78 | 2.4 | -5.75 | 14.8 | 2.97 | 11 | 5.6 |
| Cc1ccc(=O)n(CC2(O)CCN(Cc3cnc(C)nc3)CC2)n1 | -6.32 | 6.76 | 4.75 | -1.5 | -2.96 | -3.48 | 11.9 | 17.5 | -1.07 | 3.9 | 5.12 |
| Cc1cc(C(=O)N2CC[C@H](OCC3CC3)[C@@H]2Cc2cccnc2)no1 | -2.54 | 0 | 0.886 | -3.88 | 0.772 | -36.4 | 4.79 | -3.71 | -1.04 | -2.5 | -5.62 |
| CC(C)c1nc(CN(C)CC2CCN(CCO)CC2)no1 | -2.78 | 0 | -3.56 | 0.371 | -1.35 | 2.86 | 1.9 | 1.02 | 2.65 | 9.76 | -3.71 |
| CCNc1cc2c(nn1)CCN(C(=O)c1ccnc(N(C)C)c1)C2 | -2.5 | 5.26 | -29.5 | 4.93 | 9.21 | 4.98 | 5.01 | -24.9 | 4.41 | 4.88 | -5.51 |
| CC(=O)N(Cc1noc(C2CC2)n1)C1CCN(Cc2cccnc2)C1 (stereo not given) | -2.68 | 13.5 | -6.59 | 0.785 | -1.76 | -0.185 | 2.51 | 12.5 | 4.95 | 18.3 | -7.09 |
